# Screens deposited in PubChem BioAssay by National Center for Advancing Translational Sciences (NCATS).
# Compounds with a hit are over-represented: about 7.9% of the library has one in this group of screens.
# KB-3-1 tox = KB-3-1 parental cell cytotoxicity; AID 1347075; 400,000 compounds, 1.4% hits; KB-3-1 viability, CellTiter-Glo ATP luminescence, 72 h; Potency, µM (top dose mostly 46.1 µM), hits mostly cytotoxic; note: nearly all actives have a fitted effect of over 60% in size
#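 Screening of KB-3-1 cells (DMEM, 10% FBS, phenol-red free) ran from lowest to highest compound concentration; after 72 h at 37 °C viability was read luminescently and curves fitted.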
# KB-V1 MDR tox = KB-V1 MDR subline cytotoxicity. Potency, µM (highest dose often 46.1 µM), actives largely listed as cytotoxic. KB-V1 MDR cells viability, CellTiter-Glo, 72 h. AID 1347076. 400,000 compounds, 3.4% hits; note: nearly all actives have a fitted effect of over 60% in size
#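 Compound-treated KB-V1 multidrug-resistant cells, 72 h, 37 degrees C; viability by CellTiter-Glo. Fitted qHTS curves give the values.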
# MCF10A rerep = DNA re-replication induction in MCF 10a cells. AID 624296. 350,000 compounds, 2.9% hits. MCF 10A DNA re-replication, Hoechst nuclear intensity, 48 h. Potency, µM (doses to about 46.1 µM), most hits filed as activators; note: nearly all actives have a fitted effect of over 50% in size
# HT1080 IDH1KD tx = toxicity to HT-1080 IDH1 knockdown cells (counter line) | HT-1080 IDH1 knockdown viability, ATP luminescence, 48 h | Potency, µM (top dose mostly 46.1 µM), actives largely listed as cytotoxic | 360,000 compounds, 2% hits | AID 686971
#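 HT-1080-IDH1KD cells (IDH1 knocked down), 750/well in RPMI with 5% FBS, treated with compound 48 h at 37 degrees C. Viability by CellTiter-Glo luminescence, normalised to DMSO and no-cell wells; concentration-response curves classed.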
# HT1080-NT tox = kills 2HG-producing HT-1080-NT fibrosarcoma cells; AID 686970; Potency, µM (doses to about 46.1 µM), most hits filed as cytotoxic; HT-1080-NT fibrosarcoma viability, CellTiter-Glo ATP luminescence, 48 h; 360,000 compounds, 1.6% hits;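 note: NT is the 2HG producing partner of a matched IDH1 knockdown line; nearly all actives have a fitted effect of over 55% in size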
#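 Read-out is CellTiter-Glo luminescence after 10 minutes at room temperature, following 48 hours' compound treatment of HT-1080-NT cells (750 cells/well, RPMI, 5% FBS, 37 degrees C).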
# SW480 rerep = induces DNA re-replication in SW480 colon adenocarcinoma cells. Potency, µM (highest dose often 46.1 µM), hits mostly activators. SW480 DNA re-replication, Hoechst DNA content imaging, 48 h. AID 624297. 340,000 compounds, 1.8% hits; note: nearly all actives have a fitted effect of over 55% in size
#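 250 cells/well; 23 nL cpd via pin tool; 48 hr, 37 C, 5% CO2; Hoechst 40 min; imager read of total nuclear intensity, ex 405/em 500-530 nm.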
# A number is an active result; n = inactive; u = inconclusive; x = no result shown; [ ] = remark or other dose. Calls come from the whole dose curve; as a rule, active = well fitted curve in the direction sought with a large enough effect; inconclusive = small, poorly fitted or top-dose-only effect, or another doubt; inactive = no such curve, though single readings can be large; an effect the other way counts as inactive or inconclusive.
SMILES,KB-3-1 tox,KB-V1 MDR tox,MCF10A rerep,HT1080 IDH1KD tx,HT1080-NT tox,SW480 rerep
COc1ccccc1-n1c(SCC(=O)NC2CCS(=O)(=O)C2)nc2cc([N+](=O)[O-])ccc21 (stereo not given),n,n,n,n,n,n
CC(NC(=O)C1(S(=O)(=O)c2ccc(Cl)cc2)CC1)c1ccccc1 (stereo not given),n,21µM,n,n,n,n
Cc1ccc(S(=O)(=O)N2CCN(c3nc(-c4ccnnc4)nc4ccccc34)CC2)cc1,x,x,x,n,n,x
COc1ccc(C(=O)Nc2ccc(Oc3ncnc4sc(-c5ccccc5)cc34)cc2)cc1OC,n,n,3.3µM,n,n,x
O=S(=O)(Nc1ccc2c(c1)OCCO2)c1cccc2cccnc12,n,16.4µM,n,n,n,n
Cc1ccc(S(=O)(=O)N2CCN(C(C)C(=O)NCC(C)c3ccccc3)CC2)cc1 (stereo not given),n,n,n,n,n,n
CN(C)C(CNS(=O)(=O)c1ccc(Cl)cc1F)c1ccco1 (stereo not given),n,18µM,n,n,n,n
Cc1ccc2cc(CNC[C@H]3O[C@@H](n4cc(C)c(=O)[nH]c4=O)C[C@@H]3O)c(N3CCOCC3)nc2c1,n,u,x,n,n,x
C=CCSc1nc2ccccc2n1C(=O)/C=C/c1ccc(OC)c(OC)c1,u,n,4.11µM,2.51µM,u,u
Cc1ccc(S(=O)(=O)c2cc3c(=O)n4ccccc4nc3n(CC3CCCO3)c2=N)cc1C (stereo not given),n,4.6µM,n,u,u,n
CCN(CC)C(=O)CN1C(=O)C2(OCC(C)(C)CO2)c2ccccc21,n,16.4µM,n,n,n,n
Cc1cccc(C)c1NC(=O)CCCSc1nnc(-c2ccc(Cl)cc2)n1-c1ccccc1,4.11µM,2.91µM,u,u,n,u
CCCOc1cccc(NC(=O)c2c(-c3ccccc3Cl)noc2C)c1,n,n,x,x,x,x
COc1ccc(-c2cc3ccc(O)cc3oc2=O)cc1OC,n,n,u,u,u,10µM
COc1ccccc1Cc1c(C2CCCCC2)nc2ccc(Br)cn12,u,n,x,u,u,x
O=C1C=C(Nc2ccc(Cl)cc2Cl)CC(c2ccco2)C1 (stereo not given),6.5µM,7.3µM,u,2.3µM,3.7µM,16µM
O=C1C=C(c2ccc3ncccc3c2)C[C@@H](c2ccc3c(c2)OCO3)C1,u,u,u,8.2µM,10µM,21µM
C=CC[C@H](CC(=O)N[C@H](CO)Cc1ccccc1)C(=O)N[C@H](COC(=O)[C@H](CC=C)CC(=O)OC(C)(C)C)Cc1c[nH]c2ccccc12,n,n,u,n,n,n
CC1CN(CC(O)COC(c2ccccc2)c2ccccc2)CC(C)O1 (stereo not given),n,21µM,u,n,n,u
Cc1ccc(C(=O)Nc2ccc(S(=O)(=O)N3CCCC3)cc2)o1,n,u,n,n,n,n
COc1ccc(CCNS(=O)(=O)c2cc(-c3cc(C)no3)ccc2OC)cc1OC,n,n,x,x,x,x
CCCc1c(-c2cccc(F)c2)ncn1CCc1ccccc1OC,u,18µM,x,u,u,x
COc1ccc(-c2nnc(SCc3nnc(-c4cccs4)o3)n2CC2CCCO2)cc1 (stereo not given),n,4.6µM,n,n,n,n
O=C1c2cccc3c([N+](=O)[O-])ccc(c23)C(=O)N1c1ccccn1,n,u,4.1µM,u,26µM,12µM
Cc1csc(NC(=O)CSc2ccc(-c3ccccc3)nn2)n1,n,23.1µM,n,n,n,n
SMILES,KB-3-1 tox,KB-V1 MDR tox,MCF10A rerep,HT1080 IDH1KD tx,HT1080-NT tox,SW480 rerep
Cc1nn(CC(C)C)c(Cl)c1C(=O)N(C)CC(=O)Nc1c(Cl)cccc1Cl,n,u,n,n,n,u
FC(F)(F)c1cccc(OCC2CNC(=S)O2)c1 (stereo not given),n,n,n,n,n,n
Cn1ccc2c(N3c4ccccc4CCc4ccccc43)cc3c(c21)C1CCC3O1 (stereo not given),n,u,x,18µM,u,x
CCCCOc1ccccc1C1C(C(=O)OC)=C(C)N(C)C(C)=C1C(=O)OC,n,9.2µM,n,n,n,n
COc1cc(CN2CCN(CCCc3ccccc3)C(CCO)C2)cc(OC)c1O (stereo not given),n,n,n,n,n,n
c1ccc(CCNc2ccnc3cc4ccccc4cc23)cc1,18µM,8.2µM,16µM,21µM,18µM,16µM
Clc1nc(NCCc2ccccc2)c2cn[nH]c2n1,n,1.16µM,u,n,n,n
COc1ccccc1-c1sc2cc3c(cc2c1-c1ccc(OCCN2CCOCC2)cc1)OCO3,n,n,n,n,n,n
Cc1ccc(C)c(NC(=O)CN(C)C(=O)c2cccc(S(=O)(=O)N3CCN(Cc4ccccc4)CC3)c2)c1,u,u,n,u,21µM,n
O=C(N/N=C(\Cc1ncc[nH]1)c1ccccc1)c1ccncc1,u,n,u,4.1µM,n,u
Cc1cccc(N2CCN(S(=O)(=O)c3ccc(-c4cnc(C5CC5)o4)cc3)CC2)c1C,n,n,x,x,x,x
CC(C)(C)c1ccc(NC(=O)NC2CCCc3ccccc32)cc1 (stereo not given),u,21µM,u,u,u,u
c1ccc(Cn2nnc3c(NCc4ccc5c(c4)OCO5)ncnc32)cc1,n,n,n,n,n,n
CC(C)(C)OC(=O)C[C@H]1C/C=C\C[C@H](CC(=O)NCCO)C(=O)NC[C@@H](c2ccccc2)OC1=O,n,n,n,n,n,n
Cc1ccc(Cl)cc1N1CCN(C(=O)C2CCN(S(C)(=O)=O)CC2)CC1,n,n,n,n,n,n
COc1ccc(N(CC(=O)NC2CCCCCC2)S(=O)(=O)c2ccccc2)cc1Cl,n,u,n,n,n,u
O=C(CSc1nnc(-c2ccc(O)cc2)n1Cc1ccco1)c1cccs1,n,n,n,n,n,n
CCN(CC)CCNC(=O)C(Oc1ccccc1)Oc1ccccc1,n,n,n,n,n,n
COc1cc(-c2nc(-c3ccccc3)c(-c3cccs3)[nH]2)cc(OC)c1O,u,21µM,u,n,n,n
Cn1cnnc1SCC(=O)Nc1ccc(Cl)cc1,n,n,n,n,n,n
O=C(COC(=O)CC(c1ccccc1)c1ccccc1)NCc1ccc(Cl)cc1,n,23µM,u,n,n,u
Cc1ccc(C2=NN(C(=O)CCl)C(c3ccco3)C2)o1 (stereo not given),u,u,20.6µM,7.31µM,6.51µM,u
COc1ccc(Cn2nnnc2CN2CCC(c3nc4ccccc4s3)CC2)cc1,n,u,u,u,n[9.24 µM],n
COc1cc(OC)c(C(=O)OCC(=O)NC2CCCC2)cc1OC,n,n,n,n,n,n
COC(=O)c1ccccc1-c1ccc(/C=N/NC(N)=O)o1,15µM,5.2µM,n,n,n,n
COc1cc(C(=S)N2CCCCC2)ccc1O,n,n,n,n,n,u
CC(NC(=O)C(C)N1CCN(S(=O)(=O)c2ccccc2)CC1)c1ccccc1 (stereo not given),n,15µM,n,n,n,n
COc1ccc(-n2c(=S)[nH]c3cc(C(=O)NCc4ccco4)ccc3c2=O)cc1OC,n,n,n,n,n,n
COc1ccc(CCNc2cn[nH]c(=O)c2Cl)cc1OC,n,n,n,n,n,n
